Reference: the supplement of paper PMC10849652
Of roughly 7,900 targets only a part is listed; those with a hit were picked by preference. About 0.6% of all pairs of compound and target were hits.

The targets below were run with c1cn2cc(-c3ccc4cn[nH]c4c3)nc(Nc3ccc(N4CCOCC4)cc3)c2n1 [entospletinib] (assay: log2 fold change, soluble protein after heating vs DMSO (PISA); higher = thermal stabilisation; K562 cells, 10 uM, 30 min; active = over 0.2 and 3.5 SD of the protein, either way, in both replicates (recomputed)).
How it was run: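 K562 cells (2×10^6 cells/mL) were treated with 10 μM compound for 30 min, and aliquots were heated for 3 min over 48°C-58°C. Pooled aliquots were extracted in PBS with 0.5% NP-40 at 4°C, and the supernatant after 21,000xg for 90 min was measured by TMTpro 16plex LC-MS/MS with channel sums equalised. Reported thermal stability, relative to control samples and from duplicates, is a log2 fold change.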

Sequence of UniProt Q9H0C8 (Q9H0C8 whole entry, looked up): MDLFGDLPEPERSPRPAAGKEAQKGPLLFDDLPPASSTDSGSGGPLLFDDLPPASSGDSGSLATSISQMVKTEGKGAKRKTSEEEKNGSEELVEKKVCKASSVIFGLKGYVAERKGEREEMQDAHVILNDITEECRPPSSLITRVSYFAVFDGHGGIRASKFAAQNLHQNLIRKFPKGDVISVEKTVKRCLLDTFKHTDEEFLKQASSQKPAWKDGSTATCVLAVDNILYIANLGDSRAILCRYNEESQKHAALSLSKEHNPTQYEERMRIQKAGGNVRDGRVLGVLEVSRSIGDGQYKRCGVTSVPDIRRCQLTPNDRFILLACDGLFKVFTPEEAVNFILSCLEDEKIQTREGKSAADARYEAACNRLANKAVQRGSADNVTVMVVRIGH
Sequence of UniProt O95373 (O95373 whole entry, looked up): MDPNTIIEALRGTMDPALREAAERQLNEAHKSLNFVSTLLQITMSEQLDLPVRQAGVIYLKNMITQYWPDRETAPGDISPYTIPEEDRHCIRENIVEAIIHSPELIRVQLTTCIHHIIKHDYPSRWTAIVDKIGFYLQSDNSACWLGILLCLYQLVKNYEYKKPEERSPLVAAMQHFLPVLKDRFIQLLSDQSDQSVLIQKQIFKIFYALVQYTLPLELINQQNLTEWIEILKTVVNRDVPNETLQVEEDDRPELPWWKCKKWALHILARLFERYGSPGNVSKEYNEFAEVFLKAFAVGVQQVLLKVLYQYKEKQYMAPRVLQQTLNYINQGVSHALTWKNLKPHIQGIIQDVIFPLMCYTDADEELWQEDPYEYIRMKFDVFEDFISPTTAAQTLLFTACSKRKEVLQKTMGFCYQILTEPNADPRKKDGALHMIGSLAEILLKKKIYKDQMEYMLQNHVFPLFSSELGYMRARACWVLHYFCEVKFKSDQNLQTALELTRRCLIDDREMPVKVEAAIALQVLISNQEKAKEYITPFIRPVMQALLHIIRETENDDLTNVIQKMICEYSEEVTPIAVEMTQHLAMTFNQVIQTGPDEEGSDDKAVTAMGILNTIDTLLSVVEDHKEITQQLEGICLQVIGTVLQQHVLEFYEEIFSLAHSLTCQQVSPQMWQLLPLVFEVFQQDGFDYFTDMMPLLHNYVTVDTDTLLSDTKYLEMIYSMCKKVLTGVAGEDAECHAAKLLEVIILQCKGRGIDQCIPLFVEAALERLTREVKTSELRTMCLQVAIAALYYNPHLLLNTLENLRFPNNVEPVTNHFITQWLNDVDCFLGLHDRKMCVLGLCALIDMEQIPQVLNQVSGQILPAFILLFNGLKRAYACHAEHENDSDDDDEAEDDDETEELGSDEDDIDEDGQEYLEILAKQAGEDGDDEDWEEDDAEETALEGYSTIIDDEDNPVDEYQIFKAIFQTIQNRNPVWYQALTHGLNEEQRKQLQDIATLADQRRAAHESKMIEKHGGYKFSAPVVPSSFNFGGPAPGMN
Sequence of UniProt Q8NC54 (Q8NC54 whole entry, looked up): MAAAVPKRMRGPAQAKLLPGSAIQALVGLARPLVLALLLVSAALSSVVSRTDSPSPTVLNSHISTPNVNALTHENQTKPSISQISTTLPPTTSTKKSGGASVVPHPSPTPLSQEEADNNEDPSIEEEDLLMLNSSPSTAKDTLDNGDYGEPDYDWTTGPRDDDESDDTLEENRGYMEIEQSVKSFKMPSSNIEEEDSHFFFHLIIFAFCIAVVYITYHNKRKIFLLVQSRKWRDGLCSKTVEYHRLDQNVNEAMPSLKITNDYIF
Sequence of UniProt Q92604 (Q92604 whole entry, looked up): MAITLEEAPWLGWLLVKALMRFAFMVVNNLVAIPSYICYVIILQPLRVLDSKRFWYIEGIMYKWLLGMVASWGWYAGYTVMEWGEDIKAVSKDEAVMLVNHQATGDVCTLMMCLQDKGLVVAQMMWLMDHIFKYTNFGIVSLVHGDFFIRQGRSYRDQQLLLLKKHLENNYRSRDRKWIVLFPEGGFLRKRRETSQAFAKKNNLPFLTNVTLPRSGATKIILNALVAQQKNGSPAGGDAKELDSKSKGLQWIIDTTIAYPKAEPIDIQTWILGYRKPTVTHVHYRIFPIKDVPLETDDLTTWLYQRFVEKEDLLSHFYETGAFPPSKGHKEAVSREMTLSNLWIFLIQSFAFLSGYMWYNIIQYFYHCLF
Sequence of UniProt P32019 (P32019 whole entry, looked up): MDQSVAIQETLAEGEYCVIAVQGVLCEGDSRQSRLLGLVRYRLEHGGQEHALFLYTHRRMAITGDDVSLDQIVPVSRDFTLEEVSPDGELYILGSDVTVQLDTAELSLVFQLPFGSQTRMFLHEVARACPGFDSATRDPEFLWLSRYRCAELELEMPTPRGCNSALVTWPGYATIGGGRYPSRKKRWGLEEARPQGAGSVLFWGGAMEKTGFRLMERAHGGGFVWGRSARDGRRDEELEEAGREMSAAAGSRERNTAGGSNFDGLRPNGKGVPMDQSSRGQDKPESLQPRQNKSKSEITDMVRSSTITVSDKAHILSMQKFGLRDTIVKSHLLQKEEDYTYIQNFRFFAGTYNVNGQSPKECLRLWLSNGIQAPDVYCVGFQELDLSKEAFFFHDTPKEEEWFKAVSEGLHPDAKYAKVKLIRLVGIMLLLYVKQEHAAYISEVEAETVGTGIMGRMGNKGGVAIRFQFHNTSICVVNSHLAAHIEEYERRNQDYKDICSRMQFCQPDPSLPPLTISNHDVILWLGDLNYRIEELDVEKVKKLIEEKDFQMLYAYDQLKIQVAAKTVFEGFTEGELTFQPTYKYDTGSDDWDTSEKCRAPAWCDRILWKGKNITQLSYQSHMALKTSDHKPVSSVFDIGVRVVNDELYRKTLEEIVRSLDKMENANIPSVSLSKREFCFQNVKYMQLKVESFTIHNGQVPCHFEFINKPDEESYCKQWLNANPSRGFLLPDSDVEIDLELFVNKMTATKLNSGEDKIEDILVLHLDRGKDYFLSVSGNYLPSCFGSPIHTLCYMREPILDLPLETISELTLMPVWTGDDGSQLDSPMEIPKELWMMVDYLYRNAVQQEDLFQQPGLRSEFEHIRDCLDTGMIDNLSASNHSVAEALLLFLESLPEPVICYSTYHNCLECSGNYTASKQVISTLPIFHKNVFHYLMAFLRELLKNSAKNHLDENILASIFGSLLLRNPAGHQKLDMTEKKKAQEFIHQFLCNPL
Sequence of UniProt Q5XKP0 (Q5XKP0 whole entry, looked up): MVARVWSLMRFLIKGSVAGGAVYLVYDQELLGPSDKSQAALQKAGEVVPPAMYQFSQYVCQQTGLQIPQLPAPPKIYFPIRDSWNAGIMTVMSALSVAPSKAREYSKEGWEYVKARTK
Sequence of UniProt Q96GA3 (Q96GA3 whole entry, looked up): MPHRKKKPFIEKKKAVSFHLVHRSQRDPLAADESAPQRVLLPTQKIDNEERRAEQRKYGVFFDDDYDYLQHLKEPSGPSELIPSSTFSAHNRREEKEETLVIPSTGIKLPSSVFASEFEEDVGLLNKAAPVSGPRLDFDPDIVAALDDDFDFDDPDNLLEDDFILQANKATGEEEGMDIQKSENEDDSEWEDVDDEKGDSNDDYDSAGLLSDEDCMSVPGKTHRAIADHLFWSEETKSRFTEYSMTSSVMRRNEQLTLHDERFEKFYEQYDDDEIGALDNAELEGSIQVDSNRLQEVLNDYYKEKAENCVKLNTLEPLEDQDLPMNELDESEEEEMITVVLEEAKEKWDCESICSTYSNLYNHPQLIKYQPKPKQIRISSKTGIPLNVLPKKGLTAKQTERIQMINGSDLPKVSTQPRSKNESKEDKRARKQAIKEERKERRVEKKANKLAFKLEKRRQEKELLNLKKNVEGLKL
Sequence of UniProt Q92615 (Q92615 whole entry, looked up): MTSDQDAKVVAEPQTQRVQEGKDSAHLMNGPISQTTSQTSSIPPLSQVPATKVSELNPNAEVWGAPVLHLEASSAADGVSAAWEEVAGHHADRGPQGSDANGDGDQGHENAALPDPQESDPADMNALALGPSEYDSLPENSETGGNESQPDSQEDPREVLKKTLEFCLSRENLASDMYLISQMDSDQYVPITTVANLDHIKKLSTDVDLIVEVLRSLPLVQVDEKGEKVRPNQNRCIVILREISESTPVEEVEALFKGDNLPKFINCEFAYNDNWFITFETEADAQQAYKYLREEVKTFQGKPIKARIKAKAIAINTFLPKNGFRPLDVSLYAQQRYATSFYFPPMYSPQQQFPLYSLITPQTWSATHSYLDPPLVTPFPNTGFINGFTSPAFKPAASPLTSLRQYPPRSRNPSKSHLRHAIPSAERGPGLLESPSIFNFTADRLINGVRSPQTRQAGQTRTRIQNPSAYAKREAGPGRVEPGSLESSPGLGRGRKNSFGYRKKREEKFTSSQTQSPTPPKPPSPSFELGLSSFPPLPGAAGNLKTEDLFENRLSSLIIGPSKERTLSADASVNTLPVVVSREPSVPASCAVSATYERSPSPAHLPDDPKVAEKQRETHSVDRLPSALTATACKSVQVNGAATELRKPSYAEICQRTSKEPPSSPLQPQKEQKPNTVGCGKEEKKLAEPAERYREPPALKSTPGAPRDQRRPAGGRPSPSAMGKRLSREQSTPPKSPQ
Sequence of UniProt Q9Y287 (Q9Y287 whole entry, looked up): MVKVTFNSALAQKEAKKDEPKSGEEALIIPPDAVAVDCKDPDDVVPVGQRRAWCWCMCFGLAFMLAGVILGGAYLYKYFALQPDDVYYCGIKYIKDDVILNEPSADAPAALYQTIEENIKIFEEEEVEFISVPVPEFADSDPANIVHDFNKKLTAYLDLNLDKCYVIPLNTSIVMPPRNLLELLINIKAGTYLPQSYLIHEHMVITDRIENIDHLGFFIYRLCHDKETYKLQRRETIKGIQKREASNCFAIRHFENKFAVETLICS
Sequence of UniProt Q9BQD3 (Q9BQD3 whole entry, looked up): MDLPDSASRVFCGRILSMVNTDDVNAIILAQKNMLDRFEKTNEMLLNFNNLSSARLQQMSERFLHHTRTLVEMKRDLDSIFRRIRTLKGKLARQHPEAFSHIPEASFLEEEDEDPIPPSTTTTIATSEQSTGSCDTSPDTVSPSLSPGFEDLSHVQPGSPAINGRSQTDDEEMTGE

log2 fold change, inactive:
MFF (UniProt Q9GZY8) -0.029
MAP2K1 (UniProt Q02750) -0.026
INTS7 (UniProt Q9NVH2) -0.005
KIF11 (UniProt P52732) 0.058
ITIH4 (UniProt Q14624) 0.124
ILF3 (UniProt Q12906) -0.086
MARK3 (UniProt P27448) -0.024
LPCAT3 (UniProt Q6P1A2) 0.012
KLHDC4 (UniProt Q8TBB5) 0.065
MED25 isoform 3 (UniProt Q71SY5) -0.01
ILKAP (UniProt Q9H0C8) -0.012
ITM2B (UniProt Q9Y287) -0.011
METTL18 (UniProt O95568) 0.072
KXD1 (UniProt Q9BQD3) 0.016
ILK (UniProt Q13418) 0.074
INPP5B (UniProt P32019) 0.026
KCT2 (UniProt Q8NC54) 0.022
LMBRD2 (UniProt Q68DH5) 0.024
MAP2K3 isoform 3 (UniProt P46734) 0.013
ILRUN (UniProt Q9H6K1) -0.004
ME2 (UniProt P23368) 0.008
MAPKAPK2 (UniProt P49137) -0.061
LGALS8 isoform 2 (UniProt O00214) 0.101
MICOS13 (UniProt Q5XKP0) 0.049
MCCC2 (UniProt Q9HCC0) -0.002
LTN1 isoform 3 (UniProt O94822) -0.001
LTV1 (UniProt Q96GA3) 0.09
L2HGDH (UniProt Q9H9P8) 0.039
LARP4B (UniProt Q92615) 0.063
MARCHF3 (UniProt Q86UD3) 0.058
IPO7 (UniProt O95373) 0.027
IPO9 (UniProt Q96P70) 0.037
LPGAT1 (UniProt Q92604) -0.069
MAP4K4 isoform 3 (UniProt O95819) -0.019
